Data reported in PubChem BioAssay AID1619 (SRMLSC, 2009).
The whole screen tested about 220,000 compounds, of which about 830 (0.38%) were called active.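 How the source made its calls: active means compound inhibiting the enzyme by more than half at any dose during confirmatory dose-response retesting; inconclusive means strong single-dose inhibitors picked by rank but not retested; inactive means the rest.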 These entries were drawn from the full list. Measured potencies and affinities stand elsewhere.

The molecules below were run against Leucine aminopeptidase (Plasmodium falciparum (isolate 3D7)) (UniProt Q8IL11) (assay: P. falciparum M17LAP inhibitors, primary screen, biochemical, fluorogenic H-Leu-NHMec substrate, 1536-well (AID 1619;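 further: plate controls were full reaction with DMSO carrier for no effect and no enzyme background for full effect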)). Conditions: recombinant M17LAP, H-Leu-NHMec fluorogenic kinetic assay; at 30 µM; active compounds read high.
Sequence of Leucine aminopeptidase (Plasmodium falciparum (isolate 3D7)) (Q8IL11 whole entry, looked up): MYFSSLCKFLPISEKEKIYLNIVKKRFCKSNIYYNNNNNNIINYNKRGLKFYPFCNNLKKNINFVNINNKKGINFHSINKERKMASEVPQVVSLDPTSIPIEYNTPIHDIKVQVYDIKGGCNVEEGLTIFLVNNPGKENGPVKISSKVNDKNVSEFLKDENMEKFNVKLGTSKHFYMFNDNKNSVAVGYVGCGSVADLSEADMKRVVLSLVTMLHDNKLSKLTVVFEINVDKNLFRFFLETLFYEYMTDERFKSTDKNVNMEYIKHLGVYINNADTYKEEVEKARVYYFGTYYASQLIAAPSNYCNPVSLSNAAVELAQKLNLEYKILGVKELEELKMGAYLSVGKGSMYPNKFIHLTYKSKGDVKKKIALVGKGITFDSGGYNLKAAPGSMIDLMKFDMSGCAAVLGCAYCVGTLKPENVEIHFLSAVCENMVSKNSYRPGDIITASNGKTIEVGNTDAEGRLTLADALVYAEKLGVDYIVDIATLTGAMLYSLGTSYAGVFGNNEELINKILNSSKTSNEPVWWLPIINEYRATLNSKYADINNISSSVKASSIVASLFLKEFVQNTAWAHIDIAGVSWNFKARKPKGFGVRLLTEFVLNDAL

inhibition, inactive:
O=C(NNC(=S)NC1CCCCC1)c1sc2ccccc2c1Cl 13.2%, O=C(NNC(=O)C1CC2CCC1C2)c1ccccc1 (centres undefined) 17.8%, CC(C)(C)c1ccc(/C=C2\Oc3cc(OC(=O)N4CCOCC4)ccc3C2=O)cc1 -5.21%, CCCC(C)NS(=O)(=O)c1ccc(OC)c(C)c1 (centres undefined) 1.13%, Cn1c(-c2ccc3ccccc3n2)nc2cnccc21 9.33%, CCCNC(=O)C(=O)NCc1ccccn1 -4.32%, Cc1ccc(NC(=O)NC(=O)CN2C(=O)NC3(CCCCCCC3)C2=O)c(C)c1 3.61%, COc1ccccc1NC(=O)CN1C(=O)NC2(CCCCCCC2)C1=O -0.01%, Cc1cc(NC(=O)CN2C(=O)NC3(CCCCC3)C2=O)no1 -14.1%, Cc1ccc(NC(=O)CN2C(=O)NC3(CCC(C)CC3)C2=O)c(Cl)c1 (centres undefined) 21%, Cc1cc(NC(=O)CN2C(=O)NC3(CCCCCC3)C2=O)no1 -1.33%, O=C(CN1C(=O)NC2(CCCCC2)C1=O)Nc1ccccc1Cl 30.3%, CCCNC(=O)c1cccc(NC(=O)C(C)C)c1 -3.07%, O=C(NC1CCCc2ccccc21)c1cccc(S(=O)(=O)N2CCOCC2)c1 (centres undefined) 2.84%, Cc1ccc(OCC(=O)Nc2sc3c(c2C#N)CCC3)cc1 4.24%, CCc1onc(C)c1C(=O)Nc1cc(C)ccc1OC 7.34%, COc1ccc2c(c1)SCC/C2=C\CN1C(=O)CCC1=O -6.21%, Cn1c(NCCc2ccccc2)cc(=O)n(C)c1=O 1.23%, COc1ccc(NC(=O)CSc2nnc(N)s2)c([N+](=O)[O-])c1 8.5%, Cc1ccc(NC(=O)CSc2nnc(N)s2)c([N+](=O)[O-])c1 26.8%, CCN(CC)S(=O)(=O)c1cccc(NC(=O)CSc2nnc(N)s2)c1 2.68%, COc1ccc(NC(=O)CSc2n[nH]c(N)n2)c([N+](=O)[O-])c1 56.1%, CCN(CC)C(=O)CSc1nc2ccc(NC(=O)CSc3nnc(N)s3)cc2s1 19.7%, CCc1nc(SCC(=O)Nc2ccc(OC)cc2[N+](=O)[O-])n[nH]1 11.8%, CCCCOC(=O)C(C#N)c1nc2ccccc2nc1N1CCN(Cc2ccc3c(c2)OCO3)CC1 (centres undefined) -4.21%, C/C(=N\NC(=O)c1ccc(CN2CCOCC2)cc1)c1ccc(NC(=O)c2ccccc2)cc1 4.99%, COc1ccc(C2CC(c3ccccc3)=NN2C(=O)COC(=O)CNC(=O)c2ccccc2)cc1 (centres undefined) -5.9%, CCCCC(CC)C(=O)Nc1ccccc1C#N (centres undefined) 2.15%, CCOC(=O)C1CCCCN1Cc1cn[nH]c1-c1ccc(F)cc1F (centres undefined) 0.93%, CCOC(=O)NC1(Nc2cccc(Cl)c2)Oc2ccccc2O1 13.3%, Cc1[nH]n(-c2ccccc2)c(=O)c1-c1ccc(Cl)cc1 14.5%, Cc1[nH]n(C(C)(C)C)c(=O)c1Sc1ccc(Cl)cc1 -0.55%, O=C(CC1Oc2ccccc2NC1=O)NCc1ccccc1 (centres undefined) 2.31%, CC(=O)NCCc1nc2ccccc2n1CCOc1ccccc1C -3.06%, COCc1cc(=O)n2[nH]c(-c3cccc(Br)c3)cc2n1 6.67%, O=C(O)c1cccc(NC(=S)N/N=C/c2cccc(O)c2)c1 56.3%, COc1cc(/C=N/NC(=S)Nc2cccc(C(=O)O)c2)ccc1O 56.1%, COc1ccc(/C=N/NC(=S)Nc2cccc(C(=O)O)c2)cc1OC 38.7%, O=C(O)c1cccc(NC(=S)N/N=C/c2ccccn2)c1 26.1%, Cc1cccc(NC(=S)N/N=C/c2c[nH]c3ccccc23)c1 7.36%, COc1cc(/C=N/NC(=S)Nc2cccc(C(=O)O)c2)cc(OC)c1OC 41%, CCCCCCCCC(=O)N/N=C(\C)c1ccc(O)cc1O 0.48%, Cc1ccccc1OCCn1cc(/C(N)=N/O)c2ccccc21 3.74%, CCO[C@@H]1OC(C(=O)N2CCOCC2)=C[C@H](c2coc3ccccc3c2=O)[C@H]1CCCO -0.63%, CC(=O)c1ccc(NC(=O)c2ccc(S(=O)(=O)c3ccccc3)cc2)cc1 -3.53%, O=C(CC(Nc1ccc(F)cc1)c1ccccc1)c1ccccc1 (centres undefined) -9.06%, O=C(CN(Cc1ccccc1)C(=O)c1ccco1)NCc1ccc(F)cc1 4.59%, Cc1nc(SCC(=O)N2c3ccccc3Sc3ccccc32)n[nH]1 17.3%, O=C(CSc1ccc(Cl)cc1)Nc1cccc(-c2nnc(-c3ccco3)o2)c1 6.07%, COCc1cc(C)nc(SCC(=O)Nc2cccc(C)c2C)c1C#N 6.16%, N#Cc1c(N)nc(-c2ccccc2)nc1-c1ccccc1 -4.62%, O=C(CSc1nc(O)cc(=O)[nH]1)N1c2ccccc2Sc2ccccc21 39.5%, O=C(CSc1nc(-c2ccc(Cl)cc2)[nH]c(=O)n1)Nc1cccc(Cl)c1 -10.8%, N#Cc1c(-c2ccccc2)nc(-c2ccccc2)[nH]c1=O 5.14%, Cc1cccc(NC(=O)CSc2nnc(-c3ccccc3)n2N)c1C 1.89%, O=C(CCn1c(=O)oc2ccccc21)NC1=NCCS1 4.21%, C(=C\c1ccccc1)/C=N/N1CCN(Cc2ccccc2)CC1 3.39%, O=c1c2sccc2nc(SCc2cc(=O)n3ccccc3n2)n1Cc1ccccn1 18%, O=C(CSc1ccc(Cl)cc1)Nn1cnnc1 8.97%, N#CCCN1CCN(S(=O)(=O)c2ccc(S(=O)(=O)NC3CCCC3)cc2)CC1 5.82%, O=C(Cn1nc2n(c1=O)-c1ccccc1SC2)N/N=C/c1cccnc1 3.98%, COc1ccc(CN2C(=O)c3ccccc3C2=O)cc1C(=O)OC(C)C(=O)NC(N)=O (centres undefined) -1.41%, CC(SC(=S)N1CCCC1)C(=O)O (centres undefined) -0.65%, O=C(OCCN1CCOCC1)C(c1ccccc1)c1ccccc1 -9.47%, FC(F)(F)c1nnc2ccc(NCn3nnc4ccccc43)nn12 22.6%, O=C(c1cnc2n(c1=O)CCS2)N(C1CCCCC1)C1CCCCC1 11.3%, CC(C)C(C)(C#N)NC(=O)CSc1nc2scc(-c3ccc(F)cc3)c2c(=O)n1Cc1ccccc1 (centres undefined) 11.3%, COc1cccc(F)c1C(C[N+](=O)[O-])c1c(N)n(C)c(=O)n(C)c1=O (centres undefined) 2.97%, N#CCOc1nc(N2CCCC2)nc(N2CCCC2)n1 1.35%, Cc1cc(OCC(=O)c2ccc(F)cc2)ccc1N1C(=O)CCC1=O -4.66%, O=C(/C=C/c1ccco1)Nc1ccccc1C(=O)O 27.5%, O=C(/C=C/c1ccco1)Nc1cccnc1Cl 5.61%, CCN(CC)S(=O)(=O)c1cccc(C(=O)N/N=C/c2ccccc2OCC(=O)O)c1 13.9%, COc1ccccc1NS(=O)(=O)c1cccc(C(=O)N/N=C/c2ccccc2OCC(=O)O)c1 16.5%, O=C(O)c1cc(S(=O)(=O)Nc2ccc3oc(=O)sc3c2)ccc1O 51.1%, COc1ccc(S(=O)(=O)Nc2ccc3oc(C)c(C(=O)O)c3c2)cc1 6.21%, COCCOC(=O)c1c(C)oc2ccc(NS(=O)(=O)c3ccc(C)cc3)cc12 2.98%, COCCOC(=O)c1c(C)oc2ccc(NS(=O)(=O)c3ccc(C(=O)O)cc3)cc12 32.9%, Cc1cc(C(=O)CN2C(=O)C(=O)N(Cc3ccccc3)C2=O)c(C)n1-c1ccc2c(c1)OCCO2 -11.2%, CC(C)c1nc(SCC(=O)Nc2c[nH]c(=O)[nH]c2=O)c2cnn(-c3ccccc3)c2n1 -6%, CC(=O)OCC(=O)Nc1ccccc1OC(F)F -2.65%, Cc1ccc(CNC(=O)C2CCCN(c3nc4ccsc4c(=O)s3)C2)cc1 (centres undefined) -6.15%, C#CCOCCOCCOCCNc1nc(N2CCN(C(=O)C([C@@H](C)CC)n3cc(C(N)CO)nn3)CC2)nc(N2CCN(C(=O)[C@H](CCC(=O)O)n3cc(C(N)CC(C)C)nn3)CC2)n1 (some centres undefined) 2.95%, O=C(N=C1c2ccccc2CN1c1ccc(F)c(F)c1)c1cccnc1 3.87%, Cc1ccc(C(=O)Nc2c(C)cc(-c3ccc(Cl)cc3)oc2=O)cc1 2.9%, CC1(CCc2ccccc2)NC(=S)N(c2ccccc2)N1 (centres undefined) 10.2%, Cc1cccc(NC(=S)NNC(=O)c2cccc([N+](=O)[O-])c2)c1 3.9%, CCCCCC(=O)NNC(=S)NC(=O)c1ccccc1[N+](=O)[O-] 14.3%, CCCCCCCC(=O)NNC(=O)c1ccc([N+](=O)[O-])cc1 1.27%, CCCC(=O)Nc1ccc(C(=O)NNC(=O)c2cccc([N+](=O)[O-])c2)cc1 4.12%, CCCCC(=O)NNC(=S)NC(=O)c1ccc(C)cc1 59.8%, CCCCC(=O)NNC(=S)NC(=O)c1ccc([N+](=O)[O-])cc1 44.2%, O=C(CNC(=S)NC(=O)c1cccc([N+](=O)[O-])c1)c1ccccc1 -0.71%, CCCCC(=O)Nc1cccc(NC(=O)c2cccc([N+](=O)[O-])c2)c1 5.17%
